Experimental data as given in PubChem BioAssay AID720650 (Broad Institute, 2013).
Active and inactive are the calls of the source. No rule for the calls is given here.

Assay: Biochemical counterscreen for C difficile toxins, absence of UDPG, inhibitor dose response (AID 720650)
Settings: series mostly up to 19.5 µM

SMILES | AC50
O=[N+]([O-])c1ccc(S(=O)(=O)Nc2nc(-c3ccccc3)cs2)cc1 | inactive
O=c1oc(-c2ccc(Br)cc2)nc2ccccc12 | inactive
O=C(CSc1ccc2nnc(-c3ccc(F)cc3)n2n1)N1CCOCC1 | inactive
COc1cc(/C=C/C(=O)OCC(=O)c2ccc[nH]2)ccc1O | inactive
Cc1cc(C(=O)NNc2ccc(C)c(C)c2)no1 | 0.287 µM (active)
Nc1ccc2nc(-c3cccs3)[nH]c2c1 | 11 µM (active)
CC(=O)c1cccc(OCC(=O)c2cc(C)n(-c3cc(C)on3)c2C)c1 | 12 µM (active)
CN1C(=O)C(c2nnc(Nc3cccc4ccccc34)s2)C2CC1(C)Oc1ccccc12 (stereo not drawn) | inactive
CC(OC(=O)c1cccnc1Cl)C(=O)NC1CCCCC1 (stereo not drawn) | inactive
O=C(Nc1ccc(N2CCOCC2)c(Cl)c1)c1ccc(F)cc1 | inactive
COc1ccc(Cl)cc1NC(=S)NC1CCCC1 | inactive
Cc1ccc(S(=O)(=O)N2CC(CO)=CCC2c2ccccc2)cc1 (stereo not drawn) | 8.79 µM (active)
C[C@@H]1CN([C@@H](C)CO)S(=O)(=O)c2ccc(C#Cc3ccncc3)cc2O[C@H]1CN(C)C(=O)C1CC1 | inactive
COc1cc(/C=N/NC(=O)c2c(C)nc3ccc(Cl)cn23)cc(OC)c1OC | inactive
COc1ccc(Cl)cc1NC(=O)CSc1nnc(-c2ccco2)o1 | > 39 µM (inactive)
C=CCNS(=O)(=O)c1nc(C)c(Cl)c(C)c1C#N | inactive
CCOC(=O)c1nnn(-c2nonc2N)c1-c1ccc(F)cc1 | inactive
COc1ccc(C2=NS(=O)(=O)N(C)C(C(=O)N3CCc4ccccc4C3)=C2)cc1OC | inactive
